Results published in PubChem BioAssay.
Results with a measured potency or affinity are listed apart. Active and inactive are the calls of the source.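 Rule for the calls: active = signal drop whose fitted half-maximal concentration is at most twice the top valid dose, in every test run; inconclusive = mixed calls across runs, poor fit, or flat 30 to 70% inhibition; inactive = wrong direction, flat within 30%, or potency beyond limit.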

Test: cytotoxicity in PAX8-dependent RMG-1 cells, dose response, cell-based, cherry-pick (AID 687029);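 note: cells exposed to compound for 96 hours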
Settings: RMG-1 viability, CellTiterGlo ATP luminescence, 96 h; series mostly up to 35 µM
For `CC(=NNc1ccc2ccccc2n1)c1ccccn1`, the outcome was “inactive”.
For `CCC1CCCCN1S(=O)(=O)c1ccc(NC(=O)c2nc(S(C)(=O)=O)ncc2Cl)cc1` (configuration not stated), the outcome was “inactive”.
In the case of `CCN1CCN(Cc2ccc(NC(=O)c3ccc(C)c(NC(=O)C(=O)c4c[nH]c5ccccc45)c3)cc2C(F)(F)F)CC1`, the outcome is reported as “inactive”.
With `O=C(NC1=C(NC2CCS(=O)(=O)C2)C(=O)c2ccccc2C1=O)c1ccccc1` (configuration not stated) the outcome was “inactive”.
For `COc1ccc2nc(C)cc(N/N=C/c3cccc(OC)c3O)c2c1`, the outcome was “inactive”.
For `O=C(Nc1ccc([N+](=O)[O-])cc1)C(=O)Nc1cccc(C(=O)O)c1`, the outcome was “inactive”.
In the case of `Nc1nc(Sc2ccc([N+](=O)[O-])c3nonc23)c2[nH]cnc2n1`, the outcome is reported as “inactive”.
With `COC1=CC(=O)c2c(ccc3ncnc(N)c23)C1=O` the outcome was “inactive”.
For `O=C(CCCCCCC(=O)Nc1ccccc1)NO`, the outcome was “inactive”.
With `CCOc1ccc(C(=O)O/N=C(\N)c2ccccn2)cc1` the outcome was “inactive”.
In the case of `Nc1ncnc2c(C3OC(CO)C(O)C3O)c[nH]c12` (configuration not stated), the outcome is reported as “inactive”.
With `Cc1ccc(Cl)cc1NC1=C/C(=N\S(=O)(=O)c2cccs2)c2ccccc2C1=O` the outcome was “inactive”.
With `Cc1ccc(Cn2ccsc2=NC(=O)CCl)cc1` the outcome was “inactive”.
For `COc1ccc(N(C(=O)CCl)C(C(=O)NCCc2ccccc2)c2cccs2)cc1` (configuration not stated), the outcome was “inactive”.
For `CC(C)(C)OC(=O)NCCCC[C@H](NC(=O)c1[nH]cnc1C(=O)Nc1ccc(CNC(=O)OC(C)(C)C)cc1)C(=O)OC(C)(C)C`, the outcome was “inactive”.
With `C=CCn1c(C)cc(C2=NNC(=NCC)SC2)c1C` the outcome was “inactive”.
With `CCCCCN=C(N)N/N=C/c1c[nH]c2ccc(OC)cc12` the outcome was “inactive”.
